Test results taken from the supplement of paper PMC11732987, “Enantioselective OTUD7B fragment discovery through chemoproteomics screening and high-throughput optimisation” (Communications Chemistry, 2025).

Columns and labels:
Assay in all cases: log2 ratio of Biotin-Ahx-Ub-VS probe labelling (fragment/DMSO); higher = less target engagement (more negative = stronger competition), active = hit call of the paper (q ≤ 0.05, log2 ratio ≤ -1)
Settings in all cases: compound concentration: 200 uM; treatment time: 3 h
USP19 = target: T1, USP19 (UniProt O94966)
T1 sequence (whole entry): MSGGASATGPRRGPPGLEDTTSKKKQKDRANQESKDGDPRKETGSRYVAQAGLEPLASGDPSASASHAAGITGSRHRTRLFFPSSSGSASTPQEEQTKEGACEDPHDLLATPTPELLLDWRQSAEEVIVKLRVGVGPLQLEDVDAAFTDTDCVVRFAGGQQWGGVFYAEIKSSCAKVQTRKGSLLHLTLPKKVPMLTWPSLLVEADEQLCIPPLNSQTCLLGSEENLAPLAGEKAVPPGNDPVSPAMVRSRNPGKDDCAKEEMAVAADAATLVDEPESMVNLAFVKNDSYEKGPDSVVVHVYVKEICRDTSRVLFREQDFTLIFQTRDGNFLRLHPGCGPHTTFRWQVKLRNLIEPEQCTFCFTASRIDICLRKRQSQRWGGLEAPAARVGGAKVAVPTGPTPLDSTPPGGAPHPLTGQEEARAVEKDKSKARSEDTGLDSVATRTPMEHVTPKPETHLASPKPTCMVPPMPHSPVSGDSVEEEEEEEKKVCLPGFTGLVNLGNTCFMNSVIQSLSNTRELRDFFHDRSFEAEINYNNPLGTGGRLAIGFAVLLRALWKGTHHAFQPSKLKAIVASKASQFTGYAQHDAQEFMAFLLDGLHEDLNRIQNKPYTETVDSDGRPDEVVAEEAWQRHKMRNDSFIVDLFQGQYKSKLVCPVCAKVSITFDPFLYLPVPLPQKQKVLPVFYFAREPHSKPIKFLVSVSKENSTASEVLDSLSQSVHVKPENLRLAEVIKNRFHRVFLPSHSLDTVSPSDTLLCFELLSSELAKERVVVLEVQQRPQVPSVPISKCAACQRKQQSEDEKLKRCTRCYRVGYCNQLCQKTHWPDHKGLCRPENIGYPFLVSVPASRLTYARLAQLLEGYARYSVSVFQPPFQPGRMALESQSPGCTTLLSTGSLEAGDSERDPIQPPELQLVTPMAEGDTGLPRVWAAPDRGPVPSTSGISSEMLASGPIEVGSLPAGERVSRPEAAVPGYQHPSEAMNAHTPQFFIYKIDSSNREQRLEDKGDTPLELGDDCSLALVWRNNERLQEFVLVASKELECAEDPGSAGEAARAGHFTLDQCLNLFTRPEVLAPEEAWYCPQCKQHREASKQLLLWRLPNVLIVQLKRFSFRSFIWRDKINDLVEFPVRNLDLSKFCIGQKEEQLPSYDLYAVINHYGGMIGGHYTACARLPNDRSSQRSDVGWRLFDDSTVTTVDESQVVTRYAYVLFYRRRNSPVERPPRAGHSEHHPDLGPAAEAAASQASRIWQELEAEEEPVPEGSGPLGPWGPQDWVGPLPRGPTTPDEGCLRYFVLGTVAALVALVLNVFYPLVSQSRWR
Method in brief: (§1)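 HEK293T lysate in Tris/CHAPS/IGEPAL buffer with protease inhibitors (495 µg per sample) was given fragment at 200 µM or vehicle for 3 h, in triplicate. It then received Biotin-Ahx-Ub-VS at 0.5 µM final for 1 h. Labelled DUBs were NeutrAvidin-enriched, digested with LysC and trypsin, and run by diaPASEF LC-MS/MS. Values are average log2 fragment/vehicle ratios by unpaired t-test on global-median-normalised Spectronaut quantities of proteins with ≥2 unique peptides.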

USP24 = USP24 (UniProt Q9UPU5)
Method in brief: as §1

USP25 = target: T2, USP25 (UniProt Q9UHP3)
T2 sequence (whole entry): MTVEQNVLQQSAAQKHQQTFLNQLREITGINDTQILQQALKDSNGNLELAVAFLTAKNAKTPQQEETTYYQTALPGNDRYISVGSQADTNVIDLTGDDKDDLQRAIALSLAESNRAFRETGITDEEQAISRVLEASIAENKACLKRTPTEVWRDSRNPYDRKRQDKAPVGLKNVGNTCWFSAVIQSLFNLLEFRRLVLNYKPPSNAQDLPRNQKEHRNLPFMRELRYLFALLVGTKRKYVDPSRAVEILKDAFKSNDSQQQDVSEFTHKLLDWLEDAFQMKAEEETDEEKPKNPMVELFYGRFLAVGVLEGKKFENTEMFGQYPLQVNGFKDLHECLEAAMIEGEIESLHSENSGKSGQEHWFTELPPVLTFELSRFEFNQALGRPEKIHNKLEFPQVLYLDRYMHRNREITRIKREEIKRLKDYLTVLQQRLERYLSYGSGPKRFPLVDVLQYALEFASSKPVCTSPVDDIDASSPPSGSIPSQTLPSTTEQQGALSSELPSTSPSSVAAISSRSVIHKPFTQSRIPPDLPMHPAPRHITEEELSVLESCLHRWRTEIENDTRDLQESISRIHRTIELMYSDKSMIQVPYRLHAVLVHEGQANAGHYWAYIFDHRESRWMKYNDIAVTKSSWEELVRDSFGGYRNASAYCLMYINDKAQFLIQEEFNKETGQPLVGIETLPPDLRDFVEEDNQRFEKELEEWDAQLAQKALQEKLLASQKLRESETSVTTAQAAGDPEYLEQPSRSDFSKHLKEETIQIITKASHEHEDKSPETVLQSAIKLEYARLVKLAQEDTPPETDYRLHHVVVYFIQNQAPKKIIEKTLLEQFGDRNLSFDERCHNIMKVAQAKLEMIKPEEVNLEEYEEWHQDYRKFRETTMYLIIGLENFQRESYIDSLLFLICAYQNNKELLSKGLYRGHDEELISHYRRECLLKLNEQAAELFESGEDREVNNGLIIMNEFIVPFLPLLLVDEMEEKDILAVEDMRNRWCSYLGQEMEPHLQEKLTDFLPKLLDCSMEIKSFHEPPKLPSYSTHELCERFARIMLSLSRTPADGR
Method in brief: as §1

USP28 = target: T3, USP28 (UniProt Q96RU2)
T3 sequence (whole entry): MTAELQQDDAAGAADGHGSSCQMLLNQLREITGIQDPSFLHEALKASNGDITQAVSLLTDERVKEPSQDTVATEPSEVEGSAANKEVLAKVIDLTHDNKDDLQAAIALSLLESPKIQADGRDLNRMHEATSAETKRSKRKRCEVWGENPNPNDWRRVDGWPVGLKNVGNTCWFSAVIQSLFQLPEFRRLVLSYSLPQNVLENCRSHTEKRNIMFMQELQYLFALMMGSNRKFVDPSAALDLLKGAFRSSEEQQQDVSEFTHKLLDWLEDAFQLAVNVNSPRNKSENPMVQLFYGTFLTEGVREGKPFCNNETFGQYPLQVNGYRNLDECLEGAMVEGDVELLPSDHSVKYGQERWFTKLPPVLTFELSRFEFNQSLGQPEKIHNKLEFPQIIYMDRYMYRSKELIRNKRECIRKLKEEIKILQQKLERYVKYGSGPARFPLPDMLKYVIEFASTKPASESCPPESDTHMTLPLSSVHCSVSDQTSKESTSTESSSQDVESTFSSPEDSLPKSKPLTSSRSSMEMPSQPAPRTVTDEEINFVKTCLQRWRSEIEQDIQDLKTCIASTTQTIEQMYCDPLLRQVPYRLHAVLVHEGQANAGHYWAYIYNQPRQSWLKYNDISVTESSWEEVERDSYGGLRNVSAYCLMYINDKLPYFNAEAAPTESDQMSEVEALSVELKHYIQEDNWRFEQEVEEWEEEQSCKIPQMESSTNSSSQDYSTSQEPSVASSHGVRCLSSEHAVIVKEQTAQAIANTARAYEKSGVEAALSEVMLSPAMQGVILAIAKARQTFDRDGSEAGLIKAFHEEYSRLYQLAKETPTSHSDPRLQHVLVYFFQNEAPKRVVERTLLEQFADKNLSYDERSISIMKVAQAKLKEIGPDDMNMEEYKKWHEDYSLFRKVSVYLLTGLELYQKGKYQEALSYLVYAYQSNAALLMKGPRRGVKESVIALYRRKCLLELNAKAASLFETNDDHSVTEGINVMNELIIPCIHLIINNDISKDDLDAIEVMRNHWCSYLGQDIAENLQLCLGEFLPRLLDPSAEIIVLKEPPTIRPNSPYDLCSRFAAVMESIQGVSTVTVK
Method in brief: as §1

Measured: log2 ratio of Biotin-Ahx-Ub-VS probe labelling

Chain of USP24 (Q9UPU5 whole entry): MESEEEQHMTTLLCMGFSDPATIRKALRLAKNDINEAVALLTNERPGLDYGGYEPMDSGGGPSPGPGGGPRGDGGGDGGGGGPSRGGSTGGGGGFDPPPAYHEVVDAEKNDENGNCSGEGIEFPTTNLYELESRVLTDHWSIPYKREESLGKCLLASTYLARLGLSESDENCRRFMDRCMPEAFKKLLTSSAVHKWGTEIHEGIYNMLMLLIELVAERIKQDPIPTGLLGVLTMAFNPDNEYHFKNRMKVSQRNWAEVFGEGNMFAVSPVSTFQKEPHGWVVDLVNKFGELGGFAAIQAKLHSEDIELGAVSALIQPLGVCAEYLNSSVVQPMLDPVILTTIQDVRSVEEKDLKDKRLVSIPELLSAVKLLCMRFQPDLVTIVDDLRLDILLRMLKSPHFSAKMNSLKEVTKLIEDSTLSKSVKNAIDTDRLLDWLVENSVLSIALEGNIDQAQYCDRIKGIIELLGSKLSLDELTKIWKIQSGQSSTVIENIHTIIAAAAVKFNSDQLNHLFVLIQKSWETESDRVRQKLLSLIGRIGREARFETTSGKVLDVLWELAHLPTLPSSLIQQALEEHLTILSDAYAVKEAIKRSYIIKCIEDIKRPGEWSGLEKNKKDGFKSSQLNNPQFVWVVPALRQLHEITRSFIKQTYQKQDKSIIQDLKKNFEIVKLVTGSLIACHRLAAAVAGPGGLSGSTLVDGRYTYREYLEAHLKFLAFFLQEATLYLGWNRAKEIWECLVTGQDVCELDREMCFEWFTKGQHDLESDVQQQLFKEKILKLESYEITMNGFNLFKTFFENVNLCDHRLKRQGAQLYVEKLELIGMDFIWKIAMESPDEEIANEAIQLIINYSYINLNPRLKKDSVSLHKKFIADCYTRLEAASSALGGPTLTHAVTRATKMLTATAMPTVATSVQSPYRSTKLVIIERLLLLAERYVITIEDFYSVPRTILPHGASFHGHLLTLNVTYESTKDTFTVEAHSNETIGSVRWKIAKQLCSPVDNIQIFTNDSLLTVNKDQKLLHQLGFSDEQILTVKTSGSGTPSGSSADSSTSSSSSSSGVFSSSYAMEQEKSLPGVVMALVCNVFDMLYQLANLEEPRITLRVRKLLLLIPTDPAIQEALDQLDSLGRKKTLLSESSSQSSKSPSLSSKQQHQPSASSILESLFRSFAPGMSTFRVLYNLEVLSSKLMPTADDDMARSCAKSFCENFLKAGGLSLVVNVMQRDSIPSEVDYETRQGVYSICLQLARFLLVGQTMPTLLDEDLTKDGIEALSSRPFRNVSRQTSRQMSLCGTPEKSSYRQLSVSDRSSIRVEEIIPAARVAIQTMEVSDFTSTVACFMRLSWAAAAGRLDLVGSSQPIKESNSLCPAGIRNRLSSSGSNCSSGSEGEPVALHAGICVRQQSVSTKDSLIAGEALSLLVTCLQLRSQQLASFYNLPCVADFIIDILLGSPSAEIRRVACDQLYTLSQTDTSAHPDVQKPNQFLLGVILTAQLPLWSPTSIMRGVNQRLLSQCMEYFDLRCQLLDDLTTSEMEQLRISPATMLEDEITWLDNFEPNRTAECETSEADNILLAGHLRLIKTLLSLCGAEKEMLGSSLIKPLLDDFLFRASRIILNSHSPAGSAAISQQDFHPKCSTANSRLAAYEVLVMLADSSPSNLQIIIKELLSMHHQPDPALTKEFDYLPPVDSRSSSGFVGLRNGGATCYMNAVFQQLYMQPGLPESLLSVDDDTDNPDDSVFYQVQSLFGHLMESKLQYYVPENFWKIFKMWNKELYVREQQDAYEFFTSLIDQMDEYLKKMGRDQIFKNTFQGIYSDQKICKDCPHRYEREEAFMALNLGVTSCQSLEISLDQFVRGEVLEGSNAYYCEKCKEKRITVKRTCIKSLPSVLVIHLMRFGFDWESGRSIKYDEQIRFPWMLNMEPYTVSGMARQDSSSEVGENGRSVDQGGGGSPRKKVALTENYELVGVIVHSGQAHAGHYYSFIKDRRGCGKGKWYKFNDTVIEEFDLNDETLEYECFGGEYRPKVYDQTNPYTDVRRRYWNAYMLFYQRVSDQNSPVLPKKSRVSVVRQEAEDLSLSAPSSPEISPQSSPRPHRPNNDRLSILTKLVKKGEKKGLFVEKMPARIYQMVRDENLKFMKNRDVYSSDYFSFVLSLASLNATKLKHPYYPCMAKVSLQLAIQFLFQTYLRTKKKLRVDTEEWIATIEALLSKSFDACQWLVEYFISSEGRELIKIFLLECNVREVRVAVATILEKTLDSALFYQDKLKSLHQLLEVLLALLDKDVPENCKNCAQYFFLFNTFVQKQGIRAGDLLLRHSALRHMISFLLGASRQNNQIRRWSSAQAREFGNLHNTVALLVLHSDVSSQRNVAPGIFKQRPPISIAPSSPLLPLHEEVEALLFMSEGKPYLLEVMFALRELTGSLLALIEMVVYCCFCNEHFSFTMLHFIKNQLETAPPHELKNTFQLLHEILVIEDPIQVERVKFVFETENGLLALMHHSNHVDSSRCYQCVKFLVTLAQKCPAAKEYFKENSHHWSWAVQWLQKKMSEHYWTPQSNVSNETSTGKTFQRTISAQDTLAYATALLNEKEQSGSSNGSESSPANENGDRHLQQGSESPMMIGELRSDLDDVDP

O=C(CCl)N[C@H]1CCS(=O)(=O)c2ccccc21
inactive: USP19 -0.274 | USP24 -0.386 | USP25 -0.264 | USP28 -0.582
